Experimental data: PubChem BioAssay (NCI)
The panel holds about 79,000 compounds, 15% with a hit somewhere; the sample as a whole holds those more often. Active and inactive are the calls of the source. Rule as the data show it: active = growth inhibition above about 70%; inactive = the rest.

Columns and labels:
[1] = NCI Yeast Anticancer Drug Screen. Data for the mlh1 strain (AID 171);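 also: 0% = growth of vehicle-treated control cultures of the same strain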; settings: S. cerevisiae mlh1 strain growth inhibition, stronger effect = higher value
How it was run: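 Yeast carrying a defined genetic alteration in DNA damage repair or cell cycle control were exposed to test compounds. Growth inhibition was measured relative to vehicle-treated controls.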

[2] = NCI Yeast Anticancer Drug Screen. Data for the sgs1 strain (AID 173);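 also: 0% = growth of vehicle-only control cultures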; settings: S. cerevisiae sgs1 mutant, stronger effect = higher value
How it was run: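 Yeast mutant strains carrying defined defects in DNA damage repair or cell cycle control were exposed to test compounds. Growth inhibition was scored against vehicle-treated controls.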

[3] = NCI Yeast Anticancer Drug Screen. Data for the mlh1 rad18 strain (AID 175); settings: S. cerevisiae mlh1 rad18 strain growth inhibition, stronger effect = higher value
How it was run: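 Growth inhibition of the yeast strain was measured after compound exposure and expressed relative to vehicle-treated controls. The strain carries defined defects in DNA damage repair.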

[4] = NCI Yeast Anticancer Drug Screen. Data for the rad18 strain (AID 177); settings: S. cerevisiae rad18 mutant growth inhibition, stronger effect = higher value
How it was run: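 Yeast carrying a defined DNA damage repair alteration were exposed to compounds. Growth inhibition was expressed relative to vehicle-treated controls.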

[5] = NCI Yeast Anticancer Drug Screen. Data for the rad52 strain (AID 147);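 also: 0% = growth of vehicle-treated control cultures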; settings: S. cerevisiae rad52 mutant growth inhibition, stronger effect = higher value
How it was run: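 Yeast strain carrying a DNA damage repair alteration was exposed to test compounds. Growth inhibition was measured relative to vehicle-treated controls.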

[6] = NCI Yeast Anticancer Drug Screen. Data for the wt1 strain (AID 149);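 also: 0% = growth of vehicle-treated wt1 cultures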; settings: S. cerevisiae wt1 strain (SPY 50644) growth inhibition, stronger effect = higher value
How it was run: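 Vehicle-normalised growth inhibition; strain wt1; compound exposure.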

[7] = NCI Yeast Anticancer Drug Screen. Data for the rad50EPP+ strain (AID 151);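 also: 0% = growth of vehicle-treated control cultures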; settings: S. cerevisiae rad50 mutant strain, stronger effect = higher value
How it was run: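 Yeast strain carrying rad50 alteration (rad50EPP+) exposed to compounds; growth inhibition measured relative to vehicle-treated controls.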

[8] = NCI Yeast Anticancer Drug Screen. Data for the rad50 strain (AID 155);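 also: 0% = growth of vehicle-only cultures of the same strain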; settings: S. cerevisiae rad50 strain growth inhibition, stronger effect = higher value
How it was run: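 A DNA repair-deficient yeast mutant serves as the test organism; compound-induced growth inhibition is calculated against vehicle-treated cells.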

[9] = NCI Yeast Anticancer Drug Screen. Data for the mec2-1 strain (AID 157); settings: S. cerevisiae mec2-1 strain, stronger effect = higher value
How it was run: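 mec2-1 yeast strain, carrying an alteration in DNA damage repair or cell cycle control, was exposed to compounds; growth inhibition was measured relative to vehicle-treated controls.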

[10] = NCI Yeast Anticancer Drug Screen. Data for the rad14 strain (AID 159);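 also: 0% = growth of vehicle-treated control cultures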; settings: S. cerevisiae rad14 strain growth inhibition, stronger effect = higher value
How it was run: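 Vehicle-treated cultures served as the baseline for growth inhibition of a DNA repair-mutant yeast strain exposed to each compound.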

[11] = NCI Yeast Anticancer Drug Screen. Data for the sgs1 mgt1 strain (AID 161);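 also: 0% = growth of cultures given vehicle only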; settings: S. cerevisiae sgs1 mgt1 strain, stronger effect = higher value
How it was run: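 Percent growth inhibition was derived by comparing compound-exposed mutant yeast with vehicle-exposed cultures. The strain carries alterations in DNA damage repair.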

[12] = NCI Yeast Anticancer Drug Screen. Data for the CLN2oe strain (AID 163);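 also: 0% = growth of vehicle-only control cultures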; settings: S. cerevisiae CLN2oe strain, stronger effect = higher value
How it was run: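 Yeast cells carrying a defined cell-cycle control alteration were exposed to test compounds. Growth inhibition was scored against vehicle-treated control cultures.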

[13] = NCI Yeast Anticancer Drug Screen. Data for the cln2 rad14 strain (AID 165);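 also: 0% = growth equal to vehicle treated cultures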; settings: S. cerevisiae cln2 rad14 strain, stronger effect = higher value
How it was run: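 Yeast carrying cln2 and rad14 alterations (cell cycle control and DNA damage repair) were exposed to compounds. Growth inhibition was measured against vehicle-treated controls.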

[14] = NCI Yeast Anticancer Drug Screen. Data for the bub3 strain (AID 167); settings: S. cerevisiae bub3 mutant strain, stronger effect = higher value
How it was run: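 Inhibition values come from growth of compound-treated mutant yeast normalised to vehicle-treated controls.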

[15] = at 5.0 µM (retest, dose inferred, filed as 0.5)
[16] = at 50.0 µM (retest, dose inferred, filed as 5.0)

Measured: growth inhibition

O=C(COc1ccc(Cl)cc1Cl)NO
active: [2]; at 100.0 µM 98%
inactive: [1]; at 1.2 µM 5% | [1]; at 3.7 µM -9% | [1]; at 11.0 µM -2% | [1]; at 33.0 µM 9% | [1]; at 100.0 µM 65% | [2]; at 1.2 µM -3% | [2]; at 3.7 µM 1% | [2]; at 11.0 µM 3% | [2]; at 33.0 µM 48% | [3]; [15] -118% | [3]; [16] -32% | [3]; at 50.0 µM 67.1% | [4]; at 1.2 µM -3% | [4]; at 3.7 µM 4% | [4]; at 11.0 µM 9% | [4]; at 33.0 µM 19% | [4]; at 100.0 µM 66%

CCOC(=O)C1([Se]c2ccccc2)CCCC1=O (stereo unspecified)
inactive: [5]; at 1.2 µM 11% | [5]; at 3.7 µM 28% | [5]; at 11.0 µM 40% | [5]; at 33.0 µM 53% | [6]; at 1.2 µM 16% | [6]; at 3.7 µM 19% | [6]; at 11.0 µM 24% | [6]; at 33.0 µM 50% | [7]; at 1.2 µM -7% | [7]; at 3.7 µM 14% | [7]; at 11.0 µM 44% | [8]; at 1.2 µM 17% | [8]; at 3.7 µM 15% | [8]; [15] 16% | [8]; at 11.0 µM 23% | [8]; at 33.0 µM 44% | [8]; [16] 63% | [9]; at 1.2 µM 1% | [9]; at 3.7 µM -6% | [9]; [15] -18% | [9]; at 11.0 µM 9% | [9]; at 33.0 µM 30% | [9]; [16] 43% | [9]; at 100.0 µM -11% | [10]; at 1.2 µM -9% | [10]; at 3.7 µM 1% | [10]; at 11.0 µM -11% | [10]; at 33.0 µM 25% | [11]; [15] -3% | [11]; [16] 59% | [12]; at 1.2 µM 2% | [12]; at 3.7 µM 6% | [12]; at 11.0 µM 16% | [12]; at 33.0 µM 11% | [12]; at 100.0 µM 68% | [13]; [15] 14% | [13]; [16] 52% | [14]; at 1.2 µM -4% | [14]; at 3.7 µM 0% | [14]; [15] 10% | [14]; at 11.0 µM -13% | [14]; at 33.0 µM 13% | [1]; at 1.2 µM 8% | [1]; at 3.7 µM 6% | [1]; at 11.0 µM 33% | [1]; at 33.0 µM 58% | [2]; at 1.2 µM 22% | [2]; at 3.7 µM 42% | [2]; at 11.0 µM 56% | [3]; [15] 34% | [4]; at 1.2 µM 9% | [4]; at 3.7 µM 21% | [4]; at 11.0 µM 30% | [4]; at 33.0 µM 65%
active: [5]; at 100.0 µM 92% | [6]; at 100.0 µM 91% | [7]; at 33.0 µM 87% | [7]; at 100.0 µM 96% | [8]; at 50.0 µM 84.2% | [8]; at 100.0 µM 92% | [9]; at 50.0 µM 71.8% | [10]; at 100.0 µM 94% | [11]; at 50.0 µM 84.2% | [13]; at 50.0 µM 73.2% | [14]; [16] 82% | [14]; at 50.0 µM 81.2% | [14]; at 100.0 µM 90% | [1]; at 100.0 µM 83% | [2]; at 33.0 µM 75% | [2]; at 100.0 µM 97% | [3]; [16] 87% | [3]; at 50.0 µM 76.6% | [4]; at 100.0 µM 91%
